Each sequence was assayed on VDR:RXRa (NR concentration 270 nM, RXRa partner concentration 90 nM) (assay: PBM binding z-score (relative to random genomic background probes); higher = stronger binding; sequences stand for … in GC…GCGATTGACAGCGTAGAATGAAGG).
Method: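 Protein-binding microarray (Agilent 4x180K custom design, double-stranded 60-nt probes: 5' GC cap, 34-nt variable region, 24-nt constant primer region; full probe sequence given). Purified or IVT nuclear receptor:RXRα heterodimers (3:1 NR:RXRα, mostly 270:90 nM) or homodimers were incubated for 1 h in PBS with 2% milk and no ligand, then detected with Alexa488 antibodies. Fluorescence from o1-orientation probes (~5 replicates averaged) was converted to z-scores against 500 random hg19 background probes. Variable regions are seed direct-repeat (DR0–DR5) sites, all their single-nucleotide variants and half-site ablations.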

| Sequence | PBM binding z-score |
| --- | --- |
| TCTTGAAGATCAAAGGTTAAGAAAGCCGAAGCCT | 1.64 |
| ATACCAAGGAGATCGTGAGGTCGTTGATACTAAC | 1.44 |
| TCTTGTAAATCAACAGGAGGTTAAGAAAGATCGA | 1.16 |
| ATATGTAGGTTACATCCGGGTCAATCAGGCTATG | 3.59 |
| TCGAGTAGGTAAGGGGCATTCAGAATGGCGTCGA | 0.0857 |
| CCTAGCTGGTCAGGAGGTCACACACCGGATATGA | 3.73 |
| TCTGCTAGTTCAGTTGGTCAGCTAACGAGCTGCC | -0.158 |
| TCTTGTACATCAACAGGAGGTTAAGAAAGATCGA | 0.977 |
| GCGACTGGGGCAAAGCAGGTTACCCTAAGGTTGG | 0.0152 |
| CCTACTGGGCCATCAGGACATTGATATCAACGTT | -0.324 |
| AGACTGAGGTTACCAAAGATCAGGGAAACGCTTG | 1.13 |
| ATCTCTAGGTAAAAGCTCAGTGAATCCCGAGGAT | -0.227 |
| CGAACGAGGGCATGATTTGATAGCAAATGCCGAT | 0.55 |
| ATACCAAGGTGATCCTGAGGTCGTTGATACTAAC | 3.42 |
| GGAACGTGGGCAAGTTGATAGCAGAGTTTGATGG | -0.629 |
| ACTAGCAGGCCAAATTTGGGTCACTCAAACAAAG | 0.734 |
| CCTCGGAGGAGAGAAGGTCAGAGCTGTCCGCTTT | 0.722 |
| CGTCCAAGGTCAGCAGGTAAGTGAAAGCGACGTG | 2.55 |
| ATCTCTAGGTAAAGTTAAGTGAAAGATCGATAGA | 0.476 |
| AGAATGAGGTTAATATCAGGGAAACAGAATACAT | 1.04 |

| Sequence | PBM binding z-score |
| --- | --- |
| AGTCAAAGTTCATCTAGGAAACGTAAGATATGCT | 4.66 |
| ATATCTAGGTAACCAAGTTCAGTGAATGCCGAAC | 3.97 |
| CCTTACGGGTCTCGAGGTTATAGCACGACGAGCG | 0.479 |
| TCTCGGAGGGCACGAAAGGTCAGAGCTCGACATC | 4.66 |
| TCGAGTAGGATAGTCGGGGCATTCAGCCAACATA | -0.319 |
| GCGACTAGGGCATCAGCAGGTTACCATAACTTAA | -0.295 |
| CCTCGGCGGACAACAGGAGGTCAGAGCTGCCAGA | 0.818 |
| TACACAGGGTCAAAGGCCAGAGTACGAATGTCGA | 4.89 |
| TCTAGCAGGCCAGAGGGTCACTCTAGAGGTACGG | 0.978 |
| CCTTACAGGTCACTCCAGGTTATAGCATCGGAGT | 4.12 |
| ACATGTAGGTTATCGGGTCATTCAGTTTGCGCAT | 5.39 |
| CCTACTGGGCCATCAGGTAATTGATATCAACGTT | -0.176 |
| GCTGCTAGGTCAGCTGATGGTCAGCTAAAGCTCG | -0.126 |
| CTACCAAGGTGAACAAGATCGTTGATTACTATTC | 1.31 |
| GCATATAGGTTATACAAGGTGAAAGTCCGATTGT | 1.57 |
| CAAACTAGGTCACAGAAGTCAAAGTCCGTGCGTA | 3.91 |
| ACTTGCAGGCCAAGTTTGGGTCACTCAAACAAAG | 0.755 |
| GATACAGTGTCAAGGCCAGAGTACGCGTATTGAT | 0.126 |
| AGTAGCAGGCCAAGTTTGGGTCACTCAAACAAAG | 0.609 |
| GCTGCTAGGTCAATTGATGGTCAGCTAAAGCTCG | 0.815 |

From the supplement of paper PMC6555819
